Where “and” joins values, the source holds several entries; their conditions need not be identical. Identical values can stand only once. Screen size: about 5,500 compounds; about 2,000 (36%) were called active. Another 18% or so got no clear call; they are omitted. Rule as the data show it: active = normalized growth mostly below about 0.91 (no sharp cut-off); inconclusive = no clear call, values can overlap the other calls; inactive = mostly above about 0.92. The list shows a part of the results.
Experiment: chemical genetic growth profiling, strain panel (AID 1159580);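 also: tested at 20 µM; growth read once vehicle control cultures reached saturation at 30 °C; 1 = growth at the plate median or of vehicle wells; lower values mean less growth of the strain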
Conditions: S. cerevisiae deletion strains, growth OD

Measured: normalized growth

Cn1c(=O)c2c(ncn2CC(O)CO)n(C)c1=O (configuration not stated)
inactive: locus YAL013W, strain DEP1, stronger effect = lower value 1.01 | locus YAL021C, strain ccr4, stronger effect = lower value 0.97 | locus YAL026C, strain drs2, stronger effect = lower value 0.967 | locus YAL030W, strain snc1, stronger effect = lower value 0.989 | locus YBL061C, strain skt5, stronger effect = lower value 0.992 | locus YBR009C, strain hhf1, stronger effect = lower value 0.982 | locus YBR021W, strain FUR4, stronger effect = lower value 1.03 | locus YBR023C, strain chs3, stronger effect = lower value 1 | locus YBR171W, strain sec66, stronger effect = lower value 0.978 | locus YBR229C, strain ROT2, stronger effect = lower value 1.01 | locus YBR231C, strain swc5, stronger effect = lower value 1 | locus YBR279W, strain paf1, stronger effect = lower value 0.972 | locus YCL011C, strain gbp2, stronger effect = lower value 0.99 | locus YCL016C, strain dcc1, stronger effect = lower value 1.01 | locus YCL029C, strain bik1, stronger effect = lower value 0.96 | locus YCL061C, strain MRC1, stronger effect = lower value 1 | locus YCL069W, strain vba3, stronger effect = lower value 0.953 | locus YCR088W, strain abp1, stronger effect = lower value 0.989 | locus YDL005C, strain med2, stronger effect = lower value 0.972 | locus YDL035C, strain GPR1, stronger effect = lower value 1.05 | locus YDL040C, strain nat1, stronger effect = lower value 0.986 | locus YDL074C, strain BRE1, stronger effect = lower value 1.02 | locus YDL101C, strain DUN1, stronger effect = lower value 0.995 | locus YDL185W, strain tfp1, stronger effect = lower value 0.954 | locus YDL192W, strain arf1, stronger effect = lower value 0.972 | locus YDR001C, strain nth1, stronger effect = lower value 0.97 | locus YDR069C, strain doa4, stronger effect = lower value 0.958 | locus YDR101C, strain arx1, stronger effect = lower value 1.01 | locus YDR137W, strain rgp1, stronger effect = lower value 0.986 | locus YDR159W, strain sac3, stronger effect = lower value 0.942 | locus YDR162C, strain NBP2, stronger effect = lower value 1.02 | locus YDR195W, strain ref2 0.951 | locus YDR297W, strain sur2, stronger effect = lower value 0.991 | locus YDR318W, strain mcm21, stronger effect = lower value 0.977 | locus YDR334W, strain swr1, stronger effect = lower value 0.973 | locus YDR335W, strain msn5, stronger effect = lower value 0.981 | locus YDR388W, stronger effect = lower value 0.988 | locus YDR392W, strain spt3, stronger effect = lower value 0.939 | locus YDR502C, strain sam2, stronger effect = lower value 0.984 | locus YEL003W, strain gim4, stronger effect = lower value 0.981 | locus YEL037C, strain rad23, stronger effect = lower value 0.972 | locus YEL061C, strain CIN8 (second series), stronger effect = lower value 0.97 | locus YEL061C, strain CIN8, stronger effect = lower value 0.997 | locus YER015W, strain faa2, stronger effect = lower value 0.993 | locus YER016W, strain bim1, stronger effect = lower value 0.951 | locus YER110C, stronger effect = lower value 0.943 | locus YER111C, strain swi4, stronger effect = lower value 0.988 | locus YER155C, strain BEM2 (second series), stronger effect = lower value 0.953 | locus YER155C, strain BEM2, stronger effect = lower value 1 | locus YER167W, strain BCK2, stronger effect = lower value 0.996 | locus YFR010W, strain ubp6, stronger effect = lower value 0.967 | locus YGL078C, strain dbp3, stronger effect = lower value 0.978 | locus YGL086W, strain mad1, stronger effect = lower value 1.01 | locus YGL167C, strain pmr1, stronger effect = lower value 0.989 | locus YGL173C, strain kem1, stronger effect = lower value 0.97 | locus YGL227W, strain vid30, stronger effect = lower value 0.987 | locus YGL240W, strain doc1, stronger effect = lower value 0.973 | locus YGL248W, strain PDE1, stronger effect = lower value 0.995 | locus YGL253W, strain hxk2, stronger effect = lower value 0.972 | locus YGR078C, strain PAC10, stronger effect = lower value 1.01 | locus YGR135W, strain pre9, stronger effect = lower value 0.954 | locus YGR252W, strain gcn5, stronger effect = lower value 0.987 | locus YHR013C, strain ard1, stronger effect = lower value 0.975 | locus YHR027C, strain rpn1, stronger effect = lower value 0.981 | locus YHR030C, strain SLT2, stronger effect = lower value 1 and 1.02 | locus YHR079C, strain IRE1 (second series), stronger effect = lower value 0.968 | locus YHR079C, strain IRE1, stronger effect = lower value 1.08 | locus YHR094C, strain hxt1, stronger effect = lower value 0.984 | locus YHR129C, strain ARP1, stronger effect = lower value 1.01 | locus YHR142W, strain chs7, stronger effect = lower value 0.992 | locus YHR200W, strain rpn10, stronger effect = lower value 0.97 | locus YIL066C, strain RNR3, stronger effect = lower value 1.01 | locus YIL073C, strain SPO22, stronger effect = lower value 0.908 | locus YIL125W, strain kgd1, stronger effect = lower value 0.992 | locus YIR030C, strain dcg1, stronger effect = lower value 0.949 | locus YJL092W, strain hpr5, stronger effect = lower value 0.998 | locus YJL095W, strain BCK1 (second series), stronger effect = lower value 0.989 | locus YJL095W, strain BCK1, stronger effect = lower value 0.982 and 1.02 | locus YJL115W, strain asf1, stronger effect = lower value 0.979 | locus YJL129C, strain trk1, stronger effect = lower value 0.994 | locus YJL134W, strain LCB3, stronger effect = lower value 1 | locus YJL154C, strain vps35, stronger effect = lower value 0.972 | locus YJL164C, strain tpk1, stronger effect = lower value 0.998 | locus YJL166W, strain qcr8, stronger effect = lower value 1.04 | locus YJL168C, strain set2, stronger effect = lower value 0.98 | locus YJL187C, strain SWE1 (second series), stronger effect = lower value 0.988 | locus YJL187C, strain SWE1, stronger effect = lower value 0.981 | locus YJR043C, strain POL32, stronger effect = lower value 1.06 | locus YJR066W, strain TOR1, stronger effect = lower value 0.952 | locus YKL009W, strain mrt4, stronger effect = lower value 0.979 | locus YKL068W, stronger effect = lower value 0.982 | locus YKL085W, strain MDH1 (second series), stronger effect = lower value 1.01 | locus YKL085W, strain MDH1, stronger effect = lower value 1.01 | locus YKL160W, strain elf1, stronger effect = lower value 1.06 | locus YKR001C, strain vps1, stronger effect = lower value 0.975 | locus YKR026C, strain gcn3, stronger effect = lower value 0.974 | locus YKR091W, strain srl3, stronger effect = lower value 0.994 | locus YLL001W, strain dnm1, stronger effect = lower value 1.03 | locus YLL026W, stronger effect = lower value 0.987 | locus YLL041C, strain sdh2, stronger effect = lower value 0.979 | locus YLR027C, strain aat2, stronger effect = lower value 0.973 | locus YLR039C, strain RIC1, stronger effect = lower value 1.01 | locus YLR058C, strain SHM2, stronger effect = lower value 0.996 | locus YLR102C, strain apc9, stronger effect = lower value 0.975 | locus YLR113W, strain HOG1, stronger effect = lower value 1.06 | locus YLR221C, strain rsa3, stronger effect = lower value 1.03 | locus YLR258W, strain gsy2, stronger effect = lower value 0.985 | locus YLR262C, strain YPT6 (second series), stronger effect = lower value 0.991 | locus YLR262C, strain YPT6, stronger effect = lower value 0.939 | locus YLR268W, strain sec22, stronger effect = lower value 0.966 | locus YLR320W, strain mms22, stronger effect = lower value 1.04 | locus YLR330W, strain CHS5, stronger effect = lower value 0.999 | locus YLR342W, strain FKS1 (second series), stronger effect = lower value 1.08 | locus YLR342W, strain FKS1, stronger effect = lower value 0.983 | locus YLR357W, strain rsc2, stronger effect = lower value 0.989 | locus YLR370C, strain arc18, stronger effect = lower value 0.981 | locus YLR371W, strain rom2, stronger effect = lower value 0.963 | locus YLR384C, strain iki3, stronger effect = lower value 0.98 | locus YLR418C, strain cdc73, stronger effect = lower value 0.996 | locus YML016C, strain PPZ1, stronger effect = lower value 1.01 | locus YML032C, strain rad52, stronger effect = lower value 0.988 | locus YML120C, strain ndi1, stronger effect = lower value 1.01 | locus YML124C, strain tub3, stronger effect = lower value 0.988 | locus YMR058W, strain fet3, stronger effect = lower value 0.981 | locus YMR078C, strain ctf18, stronger effect = lower value 0.966 | locus YMR125W, strain sto1, stronger effect = lower value 0.979 | locus YMR129W, stronger effect = lower value 0.966 | locus YMR205C, strain PFK2, stronger effect = lower value 1.04 | locus YMR223W, strain ubp8, stronger effect = lower value 0.973 | locus YMR231W, strain pep5, stronger effect = lower value 0.97 | locus YMR307W, strain GAS1, stronger effect = lower value 1.05 | locus YNL067W, strain RPL9B, stronger effect = lower value 0.97 | locus YNL071W, strain lat1, stronger effect = lower value 0.975 | locus YNL128W, strain TEP1, stronger effect = lower value 0.969 | locus YNL153C, strain GIM3, stronger effect = lower value 1 | locus YNL183C, strain NPR1, stronger effect = lower value 0.987 | locus YNL209W, strain ssb2, stronger effect = lower value 0.995 | locus YNL233W, strain BNI4, stronger effect = lower value 1.01 | locus YNL248C, strain rpa49, stronger effect = lower value 0.978 | locus YNL250W, strain rad50, stronger effect = lower value 0.974 | locus YNL271C, strain bni1, stronger effect = lower value 0.973 | locus YNL298W, strain CLA4, stronger effect = lower value 0.969 | locus YNL307C, strain MCK1, stronger effect = lower value 0.983 | locus YNL322C, strain KRE1 (second series), stronger effect = lower value 0.983 | locus YNL322C, strain KRE1, stronger effect = lower value 0.998 | locus YNR049C, strain mso1, stronger effect = lower value 0.988 | locus YNR052C, strain pop2, stronger effect = lower value 0.969 | locus YOL006C, strain TOP1, stronger effect = lower value 0.966 | locus YOL012C, strain htz1 0.82 | locus YOL147C, strain pex11, stronger effect = lower value 0.974 | locus YOR001W, strain rrp6, stronger effect = lower value 0.93 | locus YOR061W, strain CKA2, stronger effect = lower value 1 | locus YOR069W, strain VPS5, stronger effect = lower value 1.01 | locus YOR070C, strain gyp1, stronger effect = lower value 0.989 | locus YOR080W, strain dia2, stronger effect = lower value 0.984 | locus YOR083W, strain WHI5, stronger effect = lower value 1.07 | locus YOR106W, strain vam3, stronger effect = lower value 1.02 | locus YOR136W, strain idh2, stronger effect = lower value 0.976 | locus YOR144C, strain elg1, stronger effect = lower value 0.98 | locus YOR184W, strain ser1, stronger effect = lower value 0.957 | locus YOR231W, strain MKK1, stronger effect = lower value 1.03 | locus YOR265W, strain rbl2, stronger effect = lower value 0.986 | locus YOR270C, strain vph1, stronger effect = lower value 0.982 | locus YOR290C, strain snf2, stronger effect = lower value 0.954 | locus YOR316C, strain cot1, stronger effect = lower value 0.959 | locus YPL051W, strain arl3, stronger effect = lower value 0.991 | locus YPL055C, strain LGE1, stronger effect = lower value 1.01 | locus YPL078C, strain atp4, stronger effect = lower value 1.03 | locus YPL106C, strain sse1, stronger effect = lower value 1 | locus YPL240C, strain hsp82, stronger effect = lower value 0.97 | locus YPL241C, strain CIN2, stronger effect = lower value 1 | locus YPL256C, strain CLN2, stronger effect = lower value 1.02 | locus YPR119W, strain clb2, stronger effect = lower value 0.967 | locus YPR141C, strain kar3, stronger effect = lower value 0.95 | locus YPR163C, strain tif3, stronger effect = lower value 0.98 | locus YPR167C, strain met16, stronger effect = lower value 0.968 | strain wtn01, stronger effect = lower value 0.997

Reference: PubChem BioAssay AID1159580 (chemical genetic matrix, 2015)
